The values that follow come from PubChem BioAssay (Tox21).

A number with no mark means an inactive call. Records with an inconclusive call do not appear. Activity calls are given as the source filed them. Unless noted, calls come from the whole dose curve; as a rule, active = well fitted curve in the direction sought with a large enough effect in the repeat runs; inconclusive = weak or mixed curves; inactive = no such curve, though single readings can be large; an effect the other way counts as inactive or inconclusive.

Assay [1] can be described thus: qHTS assay to identify small molecule antagonists of the estrogen receptor beta (ER-beta) signaling pathway - cell viability counter screen (AID 1259382). Note: nearly all actives have a fitted effect of over 55% in size. Note: potency is the fitted concentration of half-maximal effect. The essentials:
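Readout: luminescence, CellTiter-Glo, same wells as bla assay. System: ER-beta-UAS-bla GripTite HEK293T, 2% charcoal-stripped FBS. Exposure: compounds plus 1nM 17-beta-estradiol, 16 hr, 37C.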
A general note: qHTS replaces the single test concentration by a dilution series.

For assay [2], the target named is Estrogen receptor (Homo sapiens) (UniProt P03372). Description: qHTS assay to identify small molecule agonists of the estrogen receptor alpha (ER-alpha) signaling pathway in the presence of an antagonist (AID 1259383; calls by dose curve; note: top concentration of the series differs between compounds; nearly all actives have a fitted effect of over 15% in size). Put shortly:
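Quantitative HTS confirmation: compounds titrated at 15 concentrations onto estrogen-deprived VM7Luc4E2 cells carrying a four-ERE luciferase construct, with ICI-182,780 present at 10.0nM final. Signal is luminescence after 22hr exposure.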

The nature of assay [3]: qHTS assay to identify small molecule agonists or antagonists of the thyroid stimulating hormone receptor (TSHR) signaling pathway - wild type cell line counter screen (AID 1259384; calls by dose curve). Put shortly:
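Counter screen in untransfected Hek293: compounds (15-point titration, triplicate) plus phosphodiesterase inhibitor Ro20-1724 added after 18 h plating; 30 min RT. Intracellular cAMP via competitive d2/cryptate immunoassay, 1 h incubation.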

Assay [4] in a line: qHTS assay to identify small molecule agonists of the estrogen receptor alpha (ER-alpha) signaling pathway in the presence of an antagonist - cell viability counter screen (AID 1259386).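 Note: cells exposed to compounds for 22 h at 37 °C before the viability read; nearly all actives have a fitted effect of over 30% in size.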 Note: potency is the fitted concentration of half-maximal effect. Put shortly: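 The test measures whether compounds kill ER-alpha reporter cells (VM7Luc4E2) under antagonist co-treatment (ICI-182,780, 10.0nM). Fluorescence from CellTiter-Fluor is read after a 22hr exposure.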

In assay [5] the target is Progesterone receptor (Homo sapiens) (UniProt P06401). As to the kind of experiment: qHTS assay to identify small molecule agonists of the progesterone receptor (PR) signaling pathway (AID 1346784; calls by dose curve; note: nearly all actives have a fitted effect of over 30% in size). The essentials: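 Using charcoal-stripped serum (2%) to limit endogenous steroids, PR-UAS-bla HEK 293T cells received compounds for 16 hr at 37C after 6 hr plating; beta-lactamase FRET fluorescence was recorded following 2 hr substrate loading at room temperature.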
Progesterone receptor (Homo sapiens), sequence (P06401 whole entry, looked up): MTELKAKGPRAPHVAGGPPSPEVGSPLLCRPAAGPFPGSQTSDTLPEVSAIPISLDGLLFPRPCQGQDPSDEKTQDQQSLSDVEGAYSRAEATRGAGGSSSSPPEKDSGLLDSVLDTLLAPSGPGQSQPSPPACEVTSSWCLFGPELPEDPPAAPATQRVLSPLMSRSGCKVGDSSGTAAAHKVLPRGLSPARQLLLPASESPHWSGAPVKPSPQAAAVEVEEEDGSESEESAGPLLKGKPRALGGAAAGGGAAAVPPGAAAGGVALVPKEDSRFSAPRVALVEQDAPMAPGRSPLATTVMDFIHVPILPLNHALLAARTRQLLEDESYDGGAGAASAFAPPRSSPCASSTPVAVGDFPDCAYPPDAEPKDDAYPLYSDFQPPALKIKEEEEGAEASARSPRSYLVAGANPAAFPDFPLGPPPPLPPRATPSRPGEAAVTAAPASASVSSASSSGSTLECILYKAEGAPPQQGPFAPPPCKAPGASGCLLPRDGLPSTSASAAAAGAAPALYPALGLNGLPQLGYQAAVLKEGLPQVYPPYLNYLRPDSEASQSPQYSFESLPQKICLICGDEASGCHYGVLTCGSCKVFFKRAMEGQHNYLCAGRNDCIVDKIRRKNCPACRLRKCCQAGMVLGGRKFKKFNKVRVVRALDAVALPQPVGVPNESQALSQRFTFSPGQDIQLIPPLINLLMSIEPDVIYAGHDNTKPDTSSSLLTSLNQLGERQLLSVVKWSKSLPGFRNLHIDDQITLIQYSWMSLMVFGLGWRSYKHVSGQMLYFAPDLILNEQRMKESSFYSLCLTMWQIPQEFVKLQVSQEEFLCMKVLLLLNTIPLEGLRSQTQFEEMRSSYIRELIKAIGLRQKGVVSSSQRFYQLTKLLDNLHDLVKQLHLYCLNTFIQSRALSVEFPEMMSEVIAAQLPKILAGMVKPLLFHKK

Assay [6] has the same target. As to the kind of experiment: qHTS assay to identify small molecule antagonists of the progesterone receptor (PR) signaling pathway (AID 1346795; active = well fitted inhibition curve with a large enough effect in the signal ratio in the repeat runs, not every such curve was filed as active; the % refers to the signal ratio; note: potency is the fitted concentration of half-maximal effect). Put shortly: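 Inhibition of R5020-induced (1 nM final) beta-lactamase reporter signal in PR-UAS-bla HEK293T cells was scored by FRET fluorescence after overnight (16 hr) compound treatment.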
Assay [7] in a line: qHTS assay to identify small molecule antagonists of the TGF-beta/Smad signaling pathway - cell viability counter screen (AID 1346824). Note: nearly all actives have a fitted effect of over 50% in size. Put shortly: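 Cytotoxicity counter-screen run in the same wells as the beta-lactamase Smad reporter read: CellTiter-Glo luminescence after 30 min at room temperature. HEK 293T SBE-bla cells had 5 hr compound exposure at 37 C with TGF-beta1 (0.25 ng/mL stock).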

The nature of assay [8]: qHTS assay to identify small molecule agonists of the TGF-beta/Smad signaling pathway - cell viability counter screen (AID 1346829). Note: top concentration of the series differs between compounds; nearly all actives have a fitted effect of over 45% in size. Put shortly:
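In parallel with the Smad reporter read, viability of HEK 293T cells stably carrying SBE-bla is quantified by ATP luminescence following 5 hr compound treatment.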

Assay [9] in a line: qHTS assay to identify small molecule agonists of the TGF-beta/Smad signaling pathway (AID 1346859; active = well fitted activation curve with a large enough effect in the signal ratio in the repeat runs, not every such curve was filed as active; the % refers to the signal ratio; note: series mostly up to about 77 µM). Put shortly: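 Stable Smad binding element-beta-lactamase HEK 293T cells; 5 hr compound exposure at 37 C under 5% CO2; 2 hr room-temperature substrate step; fluorescence excited at 405 nm, collected at 460 nm and 530 nm.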
Assay [10] addresses Thyrotropin-releasing hormone receptor (Homo sapiens) (UniProt P34981). As to the kind of experiment: qHTS assay to identify small molecule antagonists of the thyrotropin-releasing hormone receptor (TRHR) signaling pathway (AID 1346877; active = well fitted inhibition curve with a large enough effect in the repeat runs, not every such curve was filed as active; note: series mostly up to about 51 µM). Put shortly: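 Overnight-plated (18 h, 37 °C) HEK293 cells expressing TRHR were dye-loaded 2 h, treated with compound, then stimulated with TRH at 1 nM final. Fluorescence intensity was captured every second for 3 min.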

For assay [11] the target is unchanged. Description: qHTS assay to identify small molecule agonists of the thyrotropin-releasing hormone receptor (TRHR) signaling pathway (AID 1346891; calls by dose curve;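 note: HEK293 cells expressing TRHR with calcium dye readout; series mostly up to about 58 µM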). Put shortly: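 In 1536-format, 1500 TRHR-Hek293 cells per well grew 18 h, took up calcium dye for 2 h at 37 °C, received compound, and were read kinetically; 15-point titrations, triplicates.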
A short description of assay [12]: Caspase-3/7 induction in CHO-K1 cells by small molecules, qHTS cell viability counter screen (AID 1346979). Note: nearly all actives have a fitted effect of over 35% in size. Note: potency is the fitted concentration of half-maximal effect. Put shortly: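 To flag cytotoxic compounds, treated CHO-K1 wild-type cells were given CellTiter-Fluor at 16hr and read fluorescently after 1hr at 37C; the caspase-3/7 luminescence was measured in these same wells.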
A short description of assay [13]: Caspase-3/7 induction in CHO-K1 cells by small molecules, qHTS assay (AID 1346980). Note: nearly all actives have a fitted effect of over 15% in size. Put shortly: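 Luminescent Caspase-Glo 3/7 read (30min, room temperature) quantified apoptosis induction. Cells were wild-type CHO-K1, treated with compound for 17hr at 37 C and 5% CO2.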
The nature of assay [14]: Caspase-3/7 induction in HepG2 cells by small molecules, qHTS cell viability counter screen (AID 1346981). Note: nearly all actives have a fitted effect of over 30% in size. Note: potency is the fitted concentration of half-maximal effect. The essentials: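 Treatment of HepG2 cells with DMSO-delivered compounds ran 16 hr at 37 C following a 5-hr pre-incubation of 2,000 cells/well. CellTiter-Fluor fluorescence, read after 1 hr, served as the viability measure in a qHTS format.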
Assay [15] can be described thus: qHTS assay to identify small molecule antagonists of the progesterone receptor (PR) signaling pathway - cell viability counter screen (AID 1346798). Note: series mostly up to about 92 µM; nearly all actives have a fitted effect of over 50% in size. Put shortly:
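ATP content as viability readout: CellTiter-Glo luminescence, 30 min room temperature, in PR-UAS-bla HEK293T cells after 16 hr compound/R5020 treatment at 37C and 5% CO2.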

A short description of assay [16]: qHTS assay to identify small molecule agonists of the progesterone receptor (PR) signaling pathway - cell viability counter screen (AID 1346799; calls by dose curve; note: nearly all actives have a fitted effect of over 45% in size; note: potency is the fitted concentration of half-maximal effect). The essentials:
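Cytotoxicity in PR-bla HEK293T cells: 16 h compound, 37C; CellTiter-Glo added post-FRET read; luminescence after 30 min RT.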

The nature of assay [17]: Human pregnane X receptor (PXR) small molecule agonists, qHTS cell viability counter screen (AID 1346977). Note: nearly all actives have a fitted effect of over 50% in size. Note: potency is the fitted concentration of half-maximal effect. The essentials:
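Readout is CellTiter-Fluor fluorescence from PXR-Luc HepG2 cells. Plated cells rested 5hr, then were treated with compounds for 24hr at 37C and 5% CO2, with reagent present during the last hour.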

Assay [18] can be described thus: Caspase-3/7 induction in HepG2 cells by small molecules, qHTS assay (AID 1346978). Note: nearly all actives have a fitted effect of over 15% in size. Note: potency is the fitted concentration of half-maximal effect. The essentials:
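Caspase-3/7 induction was measured by Caspase-Glo 3/7 luminescence (30 min, room temperature) after a 17 hr compound exposure of wild-type HepG2 cells seeded at 2,000 per well and pre-incubated 5 hr.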

In assay [19] the target is Nuclear receptor subfamily 1 group I member 2 (Homo sapiens) (UniProt O75469). As to the kind of experiment: Human pregnane X receptor (PXR) small molecule agonists, qHTS assay (AID 1346982). Note: nearly all actives have a fitted effect of over 35% in size. The essentials: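 Stable HepG2 line reporting PXR-mediated CYP3A4 expression via luciferase. Treatment: 24 hr with compounds in DMSO at 37 C. Detection: ONE-Glo luminescence.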
Nuclear receptor subfamily 1 group I member 2 (Homo sapiens), sequence (O75469 whole entry, looked up): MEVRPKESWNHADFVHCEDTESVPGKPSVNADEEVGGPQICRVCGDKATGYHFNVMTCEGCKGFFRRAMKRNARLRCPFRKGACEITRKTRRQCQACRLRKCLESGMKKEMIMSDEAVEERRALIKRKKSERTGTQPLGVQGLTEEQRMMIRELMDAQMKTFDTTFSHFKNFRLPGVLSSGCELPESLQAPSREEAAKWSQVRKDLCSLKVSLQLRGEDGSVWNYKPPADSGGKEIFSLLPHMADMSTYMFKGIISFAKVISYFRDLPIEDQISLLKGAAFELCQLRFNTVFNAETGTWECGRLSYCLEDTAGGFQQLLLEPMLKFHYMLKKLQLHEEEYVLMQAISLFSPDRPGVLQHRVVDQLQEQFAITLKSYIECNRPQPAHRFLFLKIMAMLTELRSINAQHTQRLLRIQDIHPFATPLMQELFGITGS

Thyrotropin-releasing hormone receptor (Homo sapiens), sequence (P34981 whole entry, looked up): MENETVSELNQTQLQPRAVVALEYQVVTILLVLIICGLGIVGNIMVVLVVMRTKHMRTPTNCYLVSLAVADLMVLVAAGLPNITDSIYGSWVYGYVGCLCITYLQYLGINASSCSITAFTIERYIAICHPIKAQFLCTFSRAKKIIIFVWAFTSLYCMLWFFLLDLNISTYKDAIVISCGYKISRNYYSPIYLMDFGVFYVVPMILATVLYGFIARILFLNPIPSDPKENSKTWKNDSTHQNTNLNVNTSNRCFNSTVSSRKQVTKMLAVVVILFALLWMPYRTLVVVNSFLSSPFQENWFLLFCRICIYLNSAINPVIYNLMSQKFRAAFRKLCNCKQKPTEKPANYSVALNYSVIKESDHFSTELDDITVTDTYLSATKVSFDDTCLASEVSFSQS
Estrogen receptor (Homo sapiens), sequence (P03372 whole entry, looked up): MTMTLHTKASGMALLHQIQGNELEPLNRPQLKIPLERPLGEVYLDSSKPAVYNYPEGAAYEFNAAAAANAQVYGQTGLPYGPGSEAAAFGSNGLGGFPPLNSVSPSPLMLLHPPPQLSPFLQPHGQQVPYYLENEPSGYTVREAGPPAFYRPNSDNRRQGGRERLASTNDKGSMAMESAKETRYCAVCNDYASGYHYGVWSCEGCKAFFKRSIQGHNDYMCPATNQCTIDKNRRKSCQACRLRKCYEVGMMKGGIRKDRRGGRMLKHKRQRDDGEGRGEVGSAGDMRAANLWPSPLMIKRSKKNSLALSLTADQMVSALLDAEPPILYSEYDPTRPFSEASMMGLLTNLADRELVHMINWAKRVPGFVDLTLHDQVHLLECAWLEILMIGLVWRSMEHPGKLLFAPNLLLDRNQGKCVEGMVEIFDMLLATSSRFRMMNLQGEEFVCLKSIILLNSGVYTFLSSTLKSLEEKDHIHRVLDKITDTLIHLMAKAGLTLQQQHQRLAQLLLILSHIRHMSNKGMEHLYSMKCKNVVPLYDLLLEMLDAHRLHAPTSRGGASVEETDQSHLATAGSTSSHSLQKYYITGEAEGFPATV

With `CCCCCCCCCCCCN1CCCC1=O`, the Potency was 54.5 µM (active) in assay [1], 48.6 µM (active) in [6], 61.1 µM (active) in [12] and 61.1 µM (active) in assay [14]. The Potency entry in [2], in assay [3], in assay [4], in assay [7], in [8] and in [10] was “inactive” throughout. The Potency result in assay [11] and in assay [13] was “inactive” in each case. Besides, the result in [5] and in assay [9] was inactive.
`CCOC(=O)[C@H](O)[C@@H](O)C(=O)OCC`: the Potency result in assay [1], in assay [2], in [4], in assay [6], in [15] and in [16] was “inactive” throughout. Also, the Potency entry in assay [8], in assay [11], in assay [17], in [18], in [12] and in assay [13] was “inactive” throughout. The Potency entry in assay [14] and in [19] was “inactive” in each case. Besides, the molecule was called inactive in assay [5] and in assay [9].
Consider `CC(=O)Nc1ccc(N=Nc2cc(C)ccc2O)cc1`, for which the Potency result in [1], in [2], in assay [15], in [7], in assay [8] and in assay [18] was “inactive” in each case. In assay [13], the Potency result was “inactive”. For the same molecule, the Potency in assay [4] was 15.4 µM (active); in assay [6] it was 48.6 µM (active); in assay [12], 68.6 µM (active); in [14], 61.1 µM (active). The molecule was called inactive in assay [5] and in assay [9].
On to `C=CC(C)(C)O`, for which the Potency entry in [1], in [2], in assay [4], in assay [6], in assay [15] and in assay [16] was “inactive” in each case. For the same molecule, the Potency result in assay [7], in assay [8], in assay [17], in assay [18], in assay [13] and in assay [14] was “inactive” each time. The Potency entry in assay [19] was “inactive”. Moreover, the result in assay [5] and in assay [9] was inactive.
On to `O=C(Cl)c1ccc(Cl)cc1Cl`, for which the Potency entry in [1], in assay [2], in [4], in [6], in assay [15] and in assay [16] was “inactive” throughout. For the same molecule, the Potency result in assay [7], in assay [8], in assay [10], in assay [17], in assay [18] and in assay [19] was “inactive” throughout. In addition, the result in assay [5] and in [9] was inactive.
For `CCc1cccc(CC)c1`, the Potency result in assay [1], in assay [2], in assay [4], in assay [6], in [15] and in assay [16] was “inactive” throughout. For the same molecule, the Potency result in [7], in [8], in [11], in assay [17], in assay [18] and in assay [13] was “inactive” throughout. For the same molecule, the Potency result in assay [19] was “inactive”. Also, the outcome in [5] and in assay [9] was inactive.
With `[Cl][Eu]([Cl])[Cl]`, the Potency result in assay [1], in assay [2], in [4], in assay [15], in assay [16] and in [7] was “inactive” in each case. The Potency entry in [8], in [10], in assay [11], in assay [17], in [18] and in [12] was “inactive” each time. Besides, the Potency entry in [13] and in assay [14] was “inactive” each time. Moreover, the outcome in [5] and in assay [9] was inactive.
With `CC(=O)[C@]1(O)Cc2c(O)c3c(c(O)c2[C@@H](O[C@H]2C[C@H](N)[C@H](O)[C@H](C)O2)C1)C(=O)c1ccccc1C3=O`, the Potency entry in [1], in assay [2], in [15], in [7], in assay [11] and in assay [19] was “inactive” throughout. In addition, the Potency is 18.8 µM (active) in assay [4], 1.33 µM (active) in assay [16], 2.66 µM (active) in assay [17] and 2.11 µM (active) in assay [18]. Also, the outcome in assay [9] was inactive.
